An excerpt weighted towards active compounds, which were near 7.8% of everything screened.
HCV inhibitor: qHTS Assay for Inhibitors of Hepatitis C Virus (HCV); AID 651820, 2012; Potency, µM (series often up to 41.8 µM), most hits filed as inhibitors; 3.4% of 340,000 active; Huh7.5.1 HCVcc-Cre infection, luciferase reporter, 44 h; active means well fitted inhibition curve with a large enough effect; inconclusive means small, poorly fitted or top-dose-only effect, or another doubt; inactive means no such curve, though single readings can be large or run the other way
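1,000 cells/well; 4 h culture; + compound; + HCVcc-Cre (~0.5 moi); 44 h; luciferase substrate, RT 15 min; read 15 sec.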
VACV mCherry inh: qHTS for Stage-Specific Inhibitors of Vaccinia Orthopoxvirus: mCherry Reporter Primary qHTS. Potency, µM (titrated, usually from 36.5 µM), most hits filed as inhibitors. Vaccinia virus mCherry reporter infection, fluorescence. 0.63% of 310,000 active; calls by dose curve; tested in A549 cells; further: nearly all actives have a fitted effect of over 35% in size
HCMV inh: qHTS Assay for inhibitors of the human cytomegalovirus (HCMV); AID 1259415, 2018; HFF cells, HCMV-luciferase reporter, 72 h; active compounds read low; activity change, negative = inhibition, % at 57.5 µM; 4.5% of 410,000 active; in the data active means activity change below about -60%; inconclusive means no clear call, values can overlap the other calls; inactive means above about -39%
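Steps: HFFs plated, 16 h 37C; compounds added; HCMV-luciferase added to MOI 1 PFU/cell; 72 h 37C; OneGlo reagent, 5 min room temperature; luminescence read, normalized to controls.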
Lassa entry inh: qHTS for Inhibitors of binding or entry into cells for Lassa Virus; Potency, µM (series often up to 37.9 µM), hits mostly inhibitors; Lassa virus pseudotype entry inhibition, cell reporter; 1.2% of 300,000 active; calls by dose curve; tested in HEK293 cells; further: nearly all actives have a fitted effect of over 50% in size
VACV Venus inh: qHTS for Stage-Specific Inhibitors of Vaccinia Orthopoxvirus: Venus Reporter Primary qHTS | Vaccinia virus Venus reporter expression, fluorescence | AID 720580, 2013 | 0.46% of 330,000 active | Potency, µM (doses to about 36.5 µM), hits mostly inhibitors; calls by dose curve; tested in A549 cells; further: nearly all actives have a fitted effect of over 30% in size
Marburg entry inh: qHTS for inhibitors of binding or entry into cells for Marburg Virus; 1.8% of 300,000 active; Marburg virus pseudotyped entry inhibition, cell reporter; Potency, µM (top dose mostly 37.8 µM), usual class: inhibitors; AID 540276, 2011; calls by dose curve; tested in HEK293 cells
Numbers stand for hits; ! = a repeat was not active; [ ] = another dose, or the depositor's remark.

Results for COc1ccc2c(c1)-c1c(sn(-c3ccccc3)c1=S)C(C)(C)N2 ?
HCV inhibitor: inconclusive; VACV mCherry inh: inactive; HCMV inh: inconclusive; Lassa entry inh: inactive; VACV Venus inh: inactive; Marburg entry inh: inactive

How did CCOC(=O)c1cccc(NC(=O)Cn2c(=O)c3cccn3c3ccccc32)c1 do in these assays?
VACV mCherry inh: inactive; HCMV inh: inactive; Lassa entry inh: inconclusive; VACV Venus inh: inactive

How did Cc1cc(NC(=O)CSc2nc(C(C)C)nc3ccccc23)no1 do in these assays?
HCV inhibitor: 12.6µM; HCMV inh: inconclusive; Lassa entry inh: inconclusive; Marburg entry inh: inconclusive

How did COc1ccc(CN2CCCC(n3cc(C(=O)N4CCCCC4)nn3)C2)c(OC)c1OC (stereo not drawn) do in these assays?
VACV mCherry inh: inactive; VACV Venus inh: inactive

Results for CN(C)c1ccc(/C=C2/C(=O)Nc3ccccc32)cc1 ?
Marburg entry inh: 2µM

How did CCOC(=O)c1cnc2ccc(Cl)cc2c1N1CCN(C)CC1 do in these assays?
HCV inhibitor: inactive; VACV mCherry inh: inactive; HCMV inh: inactive; Lassa entry inh: inactive; VACV Venus inh: inactive; Marburg entry inh: inactive

What do the screens show for `O=C(CCNS(=O)(=O)c1ccccc1C(F)(F)F)N1CCCCCCC1`?
HCV inhibitor: inactive; HCMV inh: inactive

Results for CN(N=Nc1cccc([N+](=O)[O-])c1)c1cccc([N+](=O)[O-])c1 ?
HCV inhibitor: inconclusive; HCMV inh: inactive; Lassa entry inh: inactive; Marburg entry inh: inactive

How did O=C(Nc1ccc(C(=O)OCc2cc(=O)n3c4c(sc3n2)CCCC4)cc1)c1ccc(F)cc1 do in these assays?
VACV mCherry inh: inactive; HCMV inh: inactive; Lassa entry inh: inactive; VACV Venus inh: inactive

What do the screens show for `O=C(CCn1cnc2ccccc2c1=O)NCc1ccccc1`?
VACV mCherry inh: inactive; HCMV inh: inactive; Lassa entry inh: inactive; VACV Venus inh: inactive

What do the screens show for `Cc1ccc(-n2c(-c3ccccc3)c[nH]c2=S)cc1`?
HCV inhibitor: inconclusive; VACV mCherry inh: inactive; HCMV inh: -74; Lassa entry inh: inconclusive; VACV Venus inh: inactive; Marburg entry inh: inactive

Results for O=[N+]([O-])c1cccc(-c2ccc(/C=N/NC(=S)Nc3cccc(F)c3)o2)c1 ?
HCV inhibitor: inconclusive; VACV mCherry inh: inactive; HCMV inh: inconclusive; Lassa entry inh: inactive; VACV Venus inh: inactive; Marburg entry inh: inactive

Results for O=C(C=Cc1ccc2c(c1)OCO2)c1ccc(F)cc1 ?
Marburg entry inh: inactive

How did CC1CCCCC12NC(=O)N(CC(=O)N1CCN(Cc3ccc(C#N)cc3)CC1)C2=O (stereo not drawn) do in these assays?
HCV inhibitor: 10µM; HCMV inh: inactive

Results for O=C(NCc1nc2ccccc2[nH]1)C1=C[C@H](c2csc3ccccc23)C[C@H](OCc2ccc(CO)cc2)O1 ?
HCV inhibitor: inconclusive; VACV mCherry inh: inactive; HCMV inh: -61.8; VACV Venus inh: inactive

What do the screens show for `Cc1c(C(=O)Nc2ccc(-c3nnc4n3CCCCC4)cc2)oc2c1ccc1ccccc12`?
HCV inhibitor: inactive; VACV mCherry inh: 14µM; HCMV inh: inconclusive; Lassa entry inh: inconclusive; VACV Venus inh: inconclusive; Marburg entry inh: inconclusive

How did COc1ccc(CCNC(=O)c2ccc(CS(=O)(=O)Cc3cccc(C)c3)o2)cc1OC do in these assays?
HCV inhibitor: 22µM; VACV mCherry inh: inactive; HCMV inh: active!; Lassa entry inh: inconclusive; VACV Venus inh: inactive; Marburg entry inh: inconclusive

How did Cc1ccc(OCc2nnc(SCC(=O)Nc3cccc4ccccc34)n2-c2ccccc2)cc1 do in these assays?
HCV inhibitor: inconclusive; VACV mCherry inh: inconclusive; HCMV inh: inactive; Lassa entry inh: inconclusive; VACV Venus inh: inconclusive; Marburg entry inh: 12.6µM
